Measurements reported in PubChem BioAssay (NCATS).
Results filed as inconclusive are left out. Entries that show only a call come without a potency. Activity calls are given as the source filed them. The call rests on the fitted dose curve; in most records, active means well fitted inhibition curve with a large enough effect; inconclusive means small, poorly fitted or top-dose-only effect; inactive means no such curve, though single readings can be large or run the other way.

These compounds were tested against Cytochrome P450 3A4 (Homo sapiens) (UniProt P08684) (assay: qHTS Assay for Inhibitors and Substrates of Cytochrome P450 3A4 (AID 884; further: nearly all actives have a fitted effect of over 50% in size)). Settings: recombinant CYP3A4, Luciferin-PPXE luminescence; series mostly up to 57.1 µM.
Cytochrome P450 3A4 (Homo sapiens), sequence (P08684 whole entry, looked up): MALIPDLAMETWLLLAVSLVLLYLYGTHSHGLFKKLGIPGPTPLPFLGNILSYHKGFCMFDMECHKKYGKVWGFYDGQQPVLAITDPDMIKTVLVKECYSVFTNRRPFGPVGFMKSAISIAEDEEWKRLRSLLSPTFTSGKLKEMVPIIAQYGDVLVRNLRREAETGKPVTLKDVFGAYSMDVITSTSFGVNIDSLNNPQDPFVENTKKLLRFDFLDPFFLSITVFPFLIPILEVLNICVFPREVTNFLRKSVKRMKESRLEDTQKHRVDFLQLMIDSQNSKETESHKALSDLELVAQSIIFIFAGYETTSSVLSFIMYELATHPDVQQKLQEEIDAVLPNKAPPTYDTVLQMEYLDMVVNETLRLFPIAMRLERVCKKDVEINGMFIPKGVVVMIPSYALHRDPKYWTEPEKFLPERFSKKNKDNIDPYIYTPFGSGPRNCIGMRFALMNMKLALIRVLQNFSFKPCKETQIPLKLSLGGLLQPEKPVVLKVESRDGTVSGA
Description: NIH Molecular Libraries Screening Centers Network [MLSCN]
NIH Chemical Genomics Center [NCGC]
The P450 gene superfamily is involved in the metabolism and clearance of xenobiotics. This assay used human CYP3A4 to measure the dealkylation of luciferin-6' phenylpiperazinylyl (Luciferin-PPXE; […]) to luciferin. The luciferin is then measured by luminescence after the addition of a luciferase detection reagent. Luciferin-PPXE concentration in the assay was equal to its KM for CYP3A4. Inhibitors and some substrates limit the production of luciferin, and decrease measured luminescence.
NCGC Assay Protocol Summary:
Two uL of enzyme and substrate mix (final concentrations: 20nM CYP3A4, 25uM Luciferin-PPXE, 200mM KPO4) were dispensed into a white, solid bottom 1536-well microtiter plate. 23nL of compound was transferred by a pin tool. The plate was incubated at RT for 10 min. Two uL of an NADPH regeneration solution (Promega supplied reagent) was dispensed and the reaction was allowed to continue for 60 min at RT. Then the reaction was stopped by reconstituted luciferin detection buffer. After another 20 min of incubation the plate was read on the ViewLux (Perkin Elmer) at 60 sec exposure and 2x2 binning. This protocol was carried out with Promega-Glo reagents and further information can be found at http://www.promega.com/tbs/tb325/tb325.pdf. Data were normalized to the to AC100 inhibition (57 uM ketoconazole).
Keywords: P450, CYP3A4, Luciferase, MLSMR, MLSCN, NIH Roadmap, qHTS, NCGC
Potency means the concentration at half of the fitted maximal effect.

SMILES	Potency
Cc1ccccc1	inactive
O=S(=O)(O)O	inactive
CCCCCCCC(=O)O	inactive
IC(I)I	inactive
CCOC(C)=O	inactive
CCN(CC)Cc1cc(Nc2ccnc3cc(Cl)ccc23)ccc1O	inactive
CC1=C2[C@@H]([C@H](C)CC[C@H]2/C=C(\C)C(=O)O)[C@H](O)C1	inactive
Cc1cn([C@H]2C[C@H](O)[C@@H](CO)O2)c(=O)[nH]c1=O	inactive
CC1=C(/C=C/C(C)=C/C=C/C(C)=C/C=C/C=C(C)/C=C/C=C(C)/C=C/C2=C(C)C(=O)CCC2(C)C)C(C)(C)CCC1=O	inactive
CCCCCCCC/C=C\CCCCCCCC(=O)O	inactive
Nc1ccn([C@H]2CS[C@@H](CO)O2)c(=O)n1	inactive
CC(Cc1ccc(O)c(O)c1)C(C)Cc1ccc(O)c(O)c1 (stereo not given)	12.6 µM (active)
O=CCCCC=O	inactive
Oc1cc(O)c2c(c1)OC(c1ccc(O)c(O)c1)C(O)C2 (stereo not given)	inactive
Cc1c(C)c2c(c(C)c1O)CC[C@@](C)(CCC[C@H](C)CCC[C@H](C)CCCC(C)C)O2	inactive
O=C(O)CN(CCN(CC(=O)O)CC(=O)O)CC(=O)O	inactive
CC1=C(/C=C/C(C)=C/C=C/C(C)=C/C=C/C=C(C)/C=C/C=C(C)/C=C/C2=C(C)CCCC2(C)C)C(C)(C)CCC1	inactive
O=c1ccn([C@@H]2O[C@H](CO)[C@@H](O)[C@H]2O)c(=O)[nH]1	inactive
CC(O)CO (stereo not given)	inactive
OCc1ccccc1O[C@@H]1O[C@H](CO)[C@@H](O)[C@H](O)[C@H]1O	inactive
